Compound activity from PubChem.
TrxR1 substrate = rat thioredoxin reductase 1 substrate activity; purified TrxR1 substrate turnover, NADPH consumption readout; Potency, µM (series often up to 114 µM); hit rate 0.01% among 390,000; note: nearly all actives have a fitted effect of over 50% in size
Target sequence (O89049 whole entry, looked up): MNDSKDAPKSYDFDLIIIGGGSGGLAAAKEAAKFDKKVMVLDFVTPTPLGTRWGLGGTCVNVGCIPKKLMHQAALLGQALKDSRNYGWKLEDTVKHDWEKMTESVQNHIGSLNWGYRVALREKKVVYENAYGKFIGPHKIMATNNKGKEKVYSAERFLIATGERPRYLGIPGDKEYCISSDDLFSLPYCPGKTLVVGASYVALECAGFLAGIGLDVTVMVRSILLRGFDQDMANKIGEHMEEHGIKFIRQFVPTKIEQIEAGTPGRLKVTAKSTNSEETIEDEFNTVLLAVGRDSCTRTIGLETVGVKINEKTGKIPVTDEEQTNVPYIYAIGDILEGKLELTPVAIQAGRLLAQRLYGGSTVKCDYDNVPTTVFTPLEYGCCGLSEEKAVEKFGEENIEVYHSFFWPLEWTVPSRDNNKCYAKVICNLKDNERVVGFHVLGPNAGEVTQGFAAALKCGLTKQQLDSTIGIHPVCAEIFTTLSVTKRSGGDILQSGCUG
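Rat TrxR1, dispensed at 90 nM, was prereduced with 400 uM NADPH (final) for 5 min at ~22 deg C, then incubated with compound 15 min before 400 uM selenite. A first-read NADPH fluorescence drop versus no-compound background flagged substrates.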
A549 tox-1 = kills or reduces viability of A549 cells in Nrf2 counter-screen | Potency, µM (top dose mostly 46 µM), usual class: inhibitors | hit rate 0.16% among 390,000 | AID 504648 | A549 ARE-Fluc cells, CellTiter-Fluor viability, 18-24 h
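A549 ARE-Fluc cells in 5% FBS OPTI-MEM, 5000 cells/well, rested 2 h then exposed to compounds in concentration-response for 18-24 h at 37 °C. Viability by CellTiter-Fluor fluorescence (Ex 405/Em 525) after 30 min; luciferase luminescence (BugLite, 15 min, RT) read afterwards.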
Nrf2 ARE act = Nrf2 pathway activation. hit rate 0.31% among 410,000. AREc32 ARE-luciferase reporter (MCF7-derived line), luminescence, 24 h. Potency, µM (doses to about 46.1 µM), usual class: activators; note: nearly all actives have a fitted effect of over 65% in size
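Steps: seed AREc32_Fluc cells (1000/well, 5% FBS OPTI-MEM); incubate overnight at 37 deg C; add 23 nL compound; incubate 24 hr; add Steady-Glo; hold 30 min RT; read luminescence.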
TrxR1 inh = blocks rat thioredoxin reductase 1 | AID 588453 | Potency, µM (series often up to 114 µM), most hits filed as inhibitors | recombinant rTrxR1, NADPH fluorescence consumption, selenite substrate | O89049 | hit rate 1% among 390,000; note: nearly all actives have a fitted effect of over 65% in size
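Rat TrxR1 (90 nM in the dispensed reagent) was pre-reduced with 400 uM NADPH for 5 min at room temperature, then incubated with compound for 15 min. After 400 uM selenite was added, NADPH fluorescence (Ex 340/Em 450 nm) was followed for 8 min.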
Nrf2 inh = Nrf2 pathway inhibition. AID 504444. Potency, µM (top dose mostly 46 µM), usual class: inhibitors. A549 ARE-Fluc reporter, luciferase luminescence, 18-24 h. hit rate 2.1% among 360,000; note: nearly all actives have a fitted effect of over 60% in size
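A549 ARE_Fluc cells (5000/well, 5% FBS OPTI-MEM) pre-incubated 2 h, then treated with compounds 18-24 h at 37C/5% CO2 in concentration-response. CellTiter-Fluor viability read first; BugLite luciferase luminescence after 15 min at room temperature gives Nrf2 activity.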
GALK inh = galactokinase (human) inhibition. Purified GALK, Kinase-Glo residual ATP luminescence. Potency, µM (titrated, usually from 57.5 µM), most hits filed as inhibitors. hit rate 0.007% among 270,000
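GALK at 5 nM final was combined with compound, 35 uM ATP and 100 uM galactose in HEPES pH8.0 with MgCl2 and DTT. The reaction ran one hour at room temperature before luminescent ATP detection.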
FLuc counter 3 = blocks purified firefly luciferase in Nrf2 counterscreen; shares compounds with Nrf2 inh; purified firefly luciferase, luminescence inhibition; Potency, µM (highest dose often 57.5 µM), most hits filed as inhibitors; hit rate 4% among 1,400; AID 720522; note: nearly all actives have a fitted effect of over 65% in size
A549 tox-2 = counter-screen for Nrf2 inhibitors: cytotoxicity in A549 ARE cells; shares compounds with Nrf2 inh; A549 ARE-Fluc cells, cytotoxicity counterscreen; Potency, µM (doses to about 46.1 µM), most hits filed as inhibitors; AID 720523; hit rate 2% among 1,400;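 note: cells exposed to compounds for 18 to 24 hours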
ARE-Fluc inh = reduces Nrf2 ARE reporter signal in A549 cells. A549 ARE-firefly luciferase reporter, luminescence. hit rate 74% among 1,400. Potency, µM (highest dose often 46.1 µM), usual class: inhibitors. AID 720524. shares compounds with Nrf2 inh; note: nearly all actives have a fitted effect of over 65% in size
Numbers stand for hits; – = inactive; ? = inconclusive; · = no result shown; [ ] = dose if it differs, or a comment. Rows were chosen to be rich in hits. Some 3% of all compounds tested hit in one or more screens of this group. Calls come from the whole dose curve; as a rule, active = well fitted curve in the direction sought with a large enough effect; inconclusive = small, poorly fitted or top-dose-only effect, or another doubt; inactive = no such curve, though single readings can be large; an effect the other way counts as inactive or inconclusive.

SMILES | TrxR1 substrate | A549 tox-1 | Nrf2 ARE act | TrxR1 inh | Nrf2 inh | GALK inh | FLuc counter 3 | A549 tox-2 | ARE-Fluc inh
COc1cc(/C=C(/C#N)c2ccc(C)cc2)ccc1Oc1ccc([N+](=O)[O-])cn1 | – | – | – | – | 2.9µM | – | – | – | ?
COCCN(Cc1cc2cc(C)cc(C)c2nc1Cl)C(=O)Nc1ccccc1 | – | – | – | – | – | – | · | · | ·
Cc1c(C(=O)NCc2ccccc2)sc2nc3n(c(=O)c12)CCCCC3 | – | ? | – | ? | – | · | · | · | ·
CCCCCCCn1ccc(=N)cc1 | – | – | – | – | 2.91µM | – | – | – | 6.51µM
CCOC(=O)c1nn2c(C(F)(F)F)cc(-c3ccc(C)cc3)nc2c1Cl | – | – | – | – | – | · | · | · | ·
CC(=O)c1c(C)[nH]c(C(=O)OCC(=O)NCc2ccc(Cl)cc2)c1C | – | – | – | – | 8.2µM | · | – | – | 13µM
Cc1ccc(C(=O)Oc2coc(CSc3nnc(NC(=O)c4cccs4)s3)cc2=O)cc1 | – | – | – | – | 6.5µM | – | ? | – | 4.6µM
CC(=O)OCC(=O)[C@@]1(O)CC[C@H]2[C@@H]3C[C@H](C)C4=CC(=O)C=C[C@]4(C)[C@H]3[C@@H](O)C[C@@]21C | – | – | – | – | 0.0517µM | · | – | – | 0.0517µM
CN(C)c1ccc(C(=O)c2ccccc2)cc1 | – | – | – | – | ? | – | · | · | ·
Cc1cc2ccccc2c[n+]1C1CCCCC1 | – | · | · | – | · | · | – | – | 1.3µM
CCOC(=O)N1CCc2c(sc(NC(=O)c3ccc(S(=O)(=O)N4CCCC4)cc3)c2C#N)C1 | – | – | – | ? | 7.3µM | – | – | – | 7.3µM
Cc1cc(N(C)C)c(C)cc1/C=C/c1ccnc2ccccc12 | – | · | · | – | · | · | · | · | ·
O=C(Cc1n[nH]c(=O)c2ccccc12)Nc1cccc(S(=O)(=O)N2CCCCCC2)c1 | – | – | – | – | 9.2µM | · | – | – | 9.2µM
COc1ccc(OC)c(CCNC(=O)C(C)n2nc(C)c3c(C)n(-c4ccccc4)nc3c2=O)c1 (configuration not stated) | – | – | – | – | – | – | · | · | ·
CC(=O)OCC(=O)[C@@]1(O)CC[C@H]2[C@@H]3CCC4=CC(=O)CC[C@]4(C)[C@H]3[C@@H](O)C[C@@]21C | – | – | – | – | 0.0411µM | – | – | – | 0.0731µM
Cc1cc(/C=C\c2ccc3cc(N(C)C)ccc3[n+]2C)c(C)n1-c1ccccc1 | – | 5.8µM | – | – | 1.2µM | · | ? | 7.3µM | 1.3µM
O=C(Nc1cccc(F)c1)[C@@H](c1ccccc1)N1Cc2ccccc2C1=O | – | – | – | – | – | · | · | · | ·
Cc1nn(C)c2c1c(-c1ccccc1)cc(=O)n2CC(=O)Nc1ccccc1C(F)(F)F | – | – | – | – | – | · | · | · | ·
N/C(=N/OC(=O)c1cccc([N+](=O)[O-])c1)c1cccc([N+](=O)[O-])c1 | – | – | – | – | ? | – | · | · | ·
CSc1ccc(CN(C)C(=O)c2cccc(S(=O)(=O)N3CCN(Cc4ccccc4)CC3)c2)cc1 | – | – | – | – | 5.8µM | · | – | – | ?
O=C(NCc1ccccc1)C1(C(F)(F)F)C/C(=C/CCO)CCCO1 (configuration not stated) | – | – | – | – | – | · | · | · | ·
Cc1ccc(C(C(=O)NC2CCCCC2)N(C)Cc2ccccc2)cc1 (configuration not stated) | – | – | – | – | –[9.27 µM] | · | · | · | ·
COc1cc2c(NC3CCN(C(C)C)CC3)nc(N3CCCN(C)CC3)nc2cc1OCCCN1CCCC1 | – | · | · | ? | · | · | – | ? | 1.5µM
COc1ccc(-c2nc3ccccc3c(=O)n2Cc2ccc(CNC(=O)CO)cc2)cc1COc1ccc(NC(C)=O)cc1 | · | – | · | · | ? | · | · | · | ·
CCN(CC)c1ccc(/C=C/c2ccc3ccc(OC)cc3[n+]2CC)cc1 | – | ? | – | – | 4.6µM | – | – | ? | 5.2µM
SMILES | TrxR1 substrate | A549 tox-1 | Nrf2 ARE act | TrxR1 inh | Nrf2 inh | GALK inh | FLuc counter 3 | A549 tox-2 | ARE-Fluc inh
CC1CN(S(=O)(=O)c2cc(C(=O)NCCC3=CCCCC3)ccc2Cl)CC(C)O1 (configuration not stated) | – | – | – | – | 8.2µM | · | ? | – | 5.8µM
CCc1ccc(-n2nc3ccc(NC(=O)COc4ccc(OC)cc4)cc3n2)cc1 | – | – | – | – | 1.6µM | · | – | – | –
COc1ccc(C(=O)O/N=C(\C)c2nccs2)cc1 | – | – | – | – | ? | – | · | · | ·
Cc1cc2n(n1)CCCN2C(=O)Nc1ccc(F)c(Cl)c1 | – | – | – | – | ? | · | · | · | ·
O=C(CC1N=C2c3ccccc3N=C(SCC(=O)Nc3ccc(F)cc3)N2C1=O)NCc1ccco1 (configuration not stated) | – | – | – | – | · | · | · | · | ·
CC(=O)c1cccc(NC(=O)c2nc(-c3ccc(C)cc3)n3c2CCCCC3)c1 | – | – | – | – | – | · | · | · | ·
C[C@]12CCC(=O)C=C1CC[C@@H]1[C@@H]2[C@@H](O)C[C@@]2(C)[C@H]1CC[C@]2(O)C(=O)COC(=O)CCC(=O)O | – | – | – | – | 0.326µM | – | – | – | 0.291µM
COc1ccc(CNC(=O)c2ccc(Cl)c(S(=O)(=O)N3CCOCC3)c2)cc1OC | – | ? | – | – | 1.3µM | · | – | – | ·
Fc1ccc2[nH]c3c(N4CCc5ccccc5C4)ncnc3c2c1 | – | ? | – | – | 7.3µM | – | – | – | ·
CCCN(CCC)C1=CC(=[N+]2CCCC2)CC(C)(C)C1 | – | – | – | – | 2.1µM | – | – | – | 4.6µM
